HTR5A ag: activates human HTR5A in OPRM1-OPRD1 agonist counter-screen; activation, % at 9.3 µM; actives 0.61% (n = 340,000); AID 504692; HTR5A agonist assay, luminescence, cell-based; P47898; in the data active = activation mostly above about 9.5%, no sharp cut-off; inactive = mostly below about 7.6%;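 note: 0% = cells with vehicle only and 100% = reference agonist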
Target sequence (P47898 whole entry, looked up): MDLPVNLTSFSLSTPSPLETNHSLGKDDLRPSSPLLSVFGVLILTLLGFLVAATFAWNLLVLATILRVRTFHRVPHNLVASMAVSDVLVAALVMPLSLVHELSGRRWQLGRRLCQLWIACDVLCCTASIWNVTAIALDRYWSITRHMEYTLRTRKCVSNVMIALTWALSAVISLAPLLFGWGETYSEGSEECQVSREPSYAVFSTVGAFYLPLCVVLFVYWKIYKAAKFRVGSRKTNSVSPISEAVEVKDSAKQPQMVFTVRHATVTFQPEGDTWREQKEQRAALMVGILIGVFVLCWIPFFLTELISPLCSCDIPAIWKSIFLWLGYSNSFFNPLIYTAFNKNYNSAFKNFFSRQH
HTR5A inv ctr: counter-screen for OPRM1-OPRD1 inverse agonists: human HTR5A inverse agonism; actives 0.083% (n = 340,000); HTR5A cell line, luminescence; AID 504634; P47898; inhibition, % at 9.3 µM; in the data active = inhibition mostly above about 23%, no sharp cut-off; inactive = mostly below about 18%;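 note: 0% = cells with DMSO and 100% = no-cell wells with DMSO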
MOR-DOR inv ag: inverse agonist of human OPRM1-OPRD1 heterodimerization. inhibition, % at 9.3 µM. actives 0.21% (n = 340,000). P35372+P41143. cell-based MOR-DOR heterodimer luminescence, inverse agonism; in the data active = inhibition above about 22%, passing the limit was not always enough;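 note: 0% = cells with DMSO and 100% = wells without cells with DMSO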
PolyA inhibitor: blocks polyadenylation in yeast reporter cells; S. cerevisiae SKY197-pL101 polyadenylation reporter, beta-gal luminescence; efflux-impaired pdr1/pdr3 knockout yeast; score 100 = 6 SD above DMSO; activity score, % at 12 µM; actives 0.02% (n = 300,000);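 active = lowest replicate activity score at least 50, where 100 means six control SD above control mean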;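 note: yeast exposed to compound for 9 h at 30 °C; higher score means more reporter readthrough which indicates perturbed polyadenylation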
NALP1 yeast inh: blocks the NALP1 inflammasome reconstituted in yeast. S. cerevisiae NALP1/ASC/caspase-1 growth, X-gal OD620, 72 h. inhibition, % at 10 µM. actives 0.61% (n = 280,000); in the data active = inhibition mostly above about 24%, no sharp cut-off; inactive = mostly below about 32%
OPRM1-OPRD1 ag: OPRM1-OPRD1 heterodimerization agonism; P35372+P41143; cells, luminescence; activation, % at 9.3 µM; actives 0.3% (n = 340,000); AID 504326;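 note: 0% = vehicle-treated cells and 100% = reference agonist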
OPRM1-D1 ag cf: OPRM1-OPRD1 heterodimer agonism, confirmation | shares compounds with OPRM1-OPRD1 ag | cells, MOR-DOR heterodimerization, luminescence complementation | activation, % at 9.3 µM | actives 45% (n = 830) | AID 504904;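 note: 0% = vehicle-treated cells and 100% = reference agonist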
HTR5A ag ctr2: activates human HTR5A in OPRM1-OPRD1 agonist counter-screen. actives 8% (n = 830). AID 504905. HTR5A agonist counterscreen, cell luminescence. shares compounds with OPRM1-OPRD1 ag. activation, % at 9.3 µM; in the data active = activation above about 17%;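 note: 0% = vehicle-treated cells and 100% = reference agonist response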
An asterisk follows results filed as active; i = inactive; · = no result shown. Shown are actives, neighbours in structure and some others; about 1.6% of the full set was active somewhere. Cut-off read from the data, not from the text of the source, unless noted: active = activation above about 18%; inactive = the rest.

SMILES | HTR5A ag | HTR5A inv ctr | MOR-DOR inv ag | PolyA inhibitor | NALP1 yeast inh | OPRM1-OPRD1 ag | OPRM1-D1 ag cf | HTR5A ag ctr2
CC1CN1P(=O)(Oc1ccccc1)N1CC1C (stereo not drawn) | 0 | -1 | 6 | · | · | -1 | · | ·
CC12CCC3C(CCC4(O)CC(O)CCC34C=O)C1(O)CCC2C1=CC(=O)OC1 (stereo not drawn) | 29* | -113 | -405 | · | · | 79* | 41* | 24*
CC(=O)c1ccc(OC(C)C)c(Cc2c(O)[nH]c(=S)[nH]c2=O)c1 | 3 | -7 | 11 | 3 | 7 | -2 | · | ·
Cc1ccc(N=C(N(C)C)P(=O)(N(C)C)N(C)C)cc1 | -1 | 2 | 15 | 2 | 24* | -3 | · | ·
ClCCN1CCN(c2ccnc3cc(Cl)ccc23)CC1 | 5 | -17 | 10 | 4 | 23 | -2 | · | ·
CCc1ccc(N2C(=O)CC(=O)NC2=O)cc1 | 4 | -16 | 16 | -18 | 6 | -4 | · | ·
CC1(C)C(=O)CCC2C1=CCC1C2CCC2(C)C(O)CCC12 (stereo not drawn) | -2 | 6 | -1 | · | · | 0 | · | ·
COc1cc(/C=C/c2nc3ccccc3c(=O)n2-c2cccc(O)c2)ccc1O | 5 | -16 | 13 | 61* | · | -3 | · | ·
CC(NCc1cccc(Cl)c1Cl)C(O)c1ccccc1 (stereo not drawn) | 8 | -20 | 4 | 2 | 40 | -1 | · | ·
COc1ccc(CCn2c(O)c(C=NCCN3CCCCC3)c(=O)[nH]c2=O)cc1OC | 2 | -3 | -398 | 19 | 6 | 79* | 1 | -1
CC12CC[C@H]3[C@@H](CCC4(O)C[C@H](O)CCC34/C=N/NC(=O)c3ccccc3Cl)C1(O)CCC2C1=CC(=O)OC1 (stereo partly drawn) | 4 | -13 | 5 | -9 | · | -1 | · | ·
CCOC(=O)C1(CCc2ccccc2)CCN(Cc2ccc3c(c2)OCCO3)CC1 | 6 | -13 | -121 | -18 | 20 | 25* | 1 | 4
CN1CC[C@]23c4c5ccc(O)c4OC2C(O)C=CC3[C@H]1C5 (stereo partly drawn) | 7 | -15 | · | · | · | · | · | -2
C[C@H]1O[C@@H](O[C@H]2[C@@H](O)C[C@H](O[C@H]3[C@@H](O)C[C@H](O[C@H]4CC[C@@]5(C)[C@H](CC[C@@H]6[C@@H]5CC[C@]5(C)[C@@H](C7=CC(=O)OC7)CC[C@]65O)C4)O[C@@H]3C)O[C@@H]2C)C[C@H](O)[C@@H]1O | · | · | · | · | 12 | · | · | ·
CCOC(=O)C1(CCc2ccccc2)CCN(C2CCSCC2)CC1 | -3 | 7 | -10 | -27 | 9 | 2 | · | ·
CCCCCc1nc2c(c(=O)c3ccccc3n2C)c(=O)n1C1CCCCCC1 | -3 | 15 | -74 | 11 | 28 | 14 | · | ·
CCN(CC)C(=O)c1ccc(NC(=O)C2=C(C)OCCS2)cc1 | -1 | 3 | 11 | 13 | -27 | -2 | · | ·
COc1ccc(C(CNC(=O)c2ccc3c(c2)CCC3)N(C)C)cc1 (stereo not drawn) | 2 | -7 | i | 12 | 10 | 400* | 512* | -2
CCOC(=O)C1(CCOc2ccccc2)CCN(Cc2ccc(C)s2)CC1 | -1 | 4 | -171 | -11 | 22 | 33* | 39* | 3
CN1CC[C@]23c4c5ccc(OC6OC(C(=O)O)[C@@H](O)C(O)[C@H]6O)c4OC2C(O)C=CC3[C@H]1C5 (stereo partly drawn) | 4 | -10 | -34 | · | · | 8 | · | ·
COC12CCC3(CC1C(C)(O)C(C)(C)C)[C@H]1Cc4ccc(O)c5c4[C@@]3(CCN1CC1CC1)C2O5 (stereo partly drawn) | 4 | -10 | · | · | · | · | · | 53*
C[C@]12CC[C@H]3[C@@H](CC[C@]4(O)C[C@@H](O)CC[C@]34C=O)[C@@]1(O)CC[C@@H]2C1=CC(=O)OC1 | 20 | -71 | -376 | · | · | 70* | 0 | 0
CCOP(=O)(OCC)C(O)c1ccc(OC)c(OC)c1 (stereo not drawn) | -2 | -2 | -4 | -13 | -6 | 1 | · | ·
CC(=NCc1ccco1)c1c(O)n(C)c(=O)n(C)c1=O | 2 | 9 | 0 | 7 | 42* | 0 | · | ·
CCc1cc(=O)oc2c(C)c(OCC(=O)N3C[C@H]4C[C@@H](C3)c3cccc(=O)n3C4)ccc12 | 1 | 10 | 8 | 6 | 15 | -2 | · | ·
SMILES | HTR5A ag | HTR5A inv ctr | MOR-DOR inv ag | PolyA inhibitor | NALP1 yeast inh | OPRM1-OPRD1 ag | OPRM1-D1 ag cf | HTR5A ag ctr2
CN(C)C(CNC(=O)Cc1c(Cl)cccc1Cl)c1ccccc1 (stereo not drawn) | 1 | -3 | i | 11 | 24 | 145* | 1 | 4
Cc1cc(OCC(=O)NC(Cc2ccc(Cl)cc2)C(=O)O)c2c3c(c(=O)oc2c1)CCCC3 (stereo not drawn) | 3 | 14 | -1 | 11 | 10 | 0 | · | ·
COc1ccc2c3c1OC1[C@H](O)CCC4[C@@H](C2)N(C)CC[C@]314 (stereo partly drawn) | 4 | -9 | -185 | · | · | 46* | 2 | 4
COc1ccc2c(c1O)C13CCN(C)C(C2)C1CCC(=O)C3 (stereo not drawn) | · | · | · | -13 | · | · | · | ·
CCC(=NCc1ccco1)c1c(O)n(C)c(=O)n(C)c1=O | 0 | -2 | 5 | -1 | · | -1 | · | ·
COP(=O)(OC)/C(C=O)=N/Nc1ccc([N+](=O)[O-])cc1 | -5 | -19 | 3 | -4 | -22 | -1 | · | ·
O=c1c2ccccc2nc(/C=C/c2ccccc2)n1-c1ccccc1O | -1 | 2 | -262 | 9 | 16 | 58* | · | ·
CC1=NCCc2c1[nH]c1ccccc21 | 5 | -40 | -108 | 12 | 1 | 19* | 6 | 12
CC(=O)[C@H]1CCC2C3CC[C@H]4C[C@@H](O)CC[C@]4(C)C3CC[C@@]21C (stereo partly drawn) | -4 | 14 | 4 | · | · | -1 | · | ·
CC(=O)OC1CC(OC2C(O)CC(OC3C(O)CC(OC4CCC5(C)C(CCC6C5CCC5(C)C(C7=CC(=O)OC7)C(O)CC65O)C4)OC3C)OC2C)OC(C)C1OC1OC(CO)C(O)C(O)C1O (stereo not drawn) | 19* | -75 | -369 | · | · | 72* | 38* | 28*
O=C1NC(=O)C2(CCCC2)C(=O)N1 | 3 | -11 | 19 | · | · | -4 | · | ·
CCOC(=O)C1(c2ccccc2)CCN(CCC(=O)Nc2ccccc2OC)CC1 | 7 | -24 | -439 | -7 | 6 | 92* | 15 | 4
CCOC(=O)C1(c2ccccc2)CCN(CC(=O)Nc2cccc3ccccc23)CC1 | 1 | -17 | -165 | 3 | 33 | 24* | 11 | 1

Screening data as filed in PubChem.
